In all, about 1,300 compounds went through this assay and about 420 (32%) were called active. Inconclusive results (about 32%) are left out. Calls come from the whole dose curve; as a rule, active = well fitted inhibition curve with a large enough effect; inconclusive = small, poorly fitted or top-dose-only effect; inactive = no such curve, though single readings can be large or run the other way. The list shows a part of the results.
Molecular target: C-terminal-binding protein 1 (Homo sapiens) (UniProt Q13363)
Experiment: qHTS for Inhibitors of the Phosphatase Activity of Eya2: Carboxyl-terminal binding protein (CtBP) Counterscreen for Cherry-picked Compounds; note: nearly all actives have a fitted effect of over 65% in size
Conditions: purified protein-protein binding, AlphaScreen, 3 h; series mostly up to 46.1 µM; activity change, negative = inhibition: at the top concentration
Procedure, shortened: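 Cherry-picked compounds (final 2.5 nM–46 uM) were incubated 2 h at RT with 25 nM CtBP-6xHIS and 25 nM GST-E1A. Alpha beads (20 ug/mL) were then added for 1 h, light-protected; DMSO and E1A peptide inhibitor wells set the normalization.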
% is set by controls: 0 for no effect and ±100 for the full control effect; potency is the fitted concentration of half-maximal effect.

| Compound | Potency | activity change, negative = inhibition |
| --- | --- | --- |
| CC1CCC2C(=O)N(c3ccc(C(=O)Oc4cccc5cccnc45)cc3)C(=O)C2C1 (stereo not given) | 6.01 µM (active) |  |
| Cc1ccc2cc(NC(=O)CC(CC(=O)O)c3ccccc3)ccc2n1 (stereo not given) | 15.1 µM (active) |  |
| COc1ccc(Nc2cc(C(=O)N3CCc4ccccc4C3)c3ccccc3n2)c(OC)c1 |  | -28.5% (inactive) |
| S=C(Nc1ccc2c(c1)OCCO2)Nc1ccc2c(c1)OCO2 |  | -13.5% (inactive) |
| CC(=O)Nc1ccc(S(=O)(=O)O)c2cc(S(=O)(=O)O)c(N=Nc3ccc(N=Nc4ccc(S(=O)(=O)O)cc4)c4ccc(S(=O)(=O)O)cc34)c(O)c12 | 1.69 µM (active) |  |
| Cc1cc(C(=O)CSc2nc(N)cc(N)n2)c(C)n1C1CC1 |  | -28.9% (inactive) |
| CCOC(=O)c1ccc(NC(=S)N2CCN(CCN=CC3=C(O)CC(c4ccccc4)CC3=O)CC2)cc1 (stereo not given) |  | 45.5% (inactive) |
| CC1Cc2ccccc2N1NC(=O)c1ccc(Cl)c(S(N)(=O)=O)c1 (stereo not given) |  | 3.62% (inactive) |
| O=C(Cn1c(S(=O)(=O)Cc2ccccc2)nc2ccccc21)N1CCCCC1 |  | 1.42% (inactive) |
| COc1ccccc1NC(=O)c1ccc(NC(=O)Cc2n[nH]c(=O)c3ccccc23)cc1 |  | 6.99% (inactive) |
| COc1cc(N=c2oc3c(C)ncc(CO)c3cc2C(N)=O)cc(OC)c1OC | 4.78 µM (active) |  |
| Nc1ccc2c(c1Cl)C(=O)c1ccc(N)c(Cl)c1C2=O | 6.01 µM (active) |  |
| COc1ccc(C(NC(C)=O)c2cc(Cl)c3cccnc3c2O)cc1OC (stereo not given) | 1.69 µM (active) |  |
| NC(=O)c1c(NC(=O)c2ccc(N3C(=O)CCC3=O)cc2)sc2c1CCCC2 | 0.478 µM (active) |  |
| O=c1c2ccccc2nnn1CSc1nnc(C2COc3ccccc3O2)n1-c1ccccc1 (stereo not given) |  | -10.6% (inactive) |
| COc1ccc(/C=C/C(=O)Nc2ccc3nc4n(c(=O)c3c2)CCCC4)cc1 |  | -17.7% (inactive) |
| COc1cc(NC(=O)c2cccs2)c(OC)cc1NC(=O)CCn1nnc2ccccc21 | 12 µM (active) |  |
| COc1ccc2cc(C(=O)N3CCN(c4ccc(F)cc4)CC3)[nH]c2c1 |  | -1.7% (inactive) |
| COc1ccccc1-n1c(SCC(=O)Nc2cc(C)on2)nc2c(c1=O)SCC2 |  | -4.85% (inactive) |
| Cc1cc2nc(-c3ccco3)c(Cc3cccc(F)c3)n2c(C)c1Br |  | -24.9% (inactive) |
| COc1ccc(Nc2cc3n(c(=O)n2)CCc2cc(OC)c(OC)cc2-3)c(C)c1 | 12 µM (active) |  |
| COc1cc2[nH]cc(C(=O)NCc3ccccc3)c(=O)c2cc1OC | 3.79 µM (active) |  |
| COc1ccccc1NC(=O)CCCCCN1C(=O)c2cccc3cccc(c23)C1=O |  | -5.32% (inactive) |
| O=C(O)c1ccccc1-c1ccccc1C(=O)Nc1ccc2c(c1)[nH]c(=O)c1ccccc12 | 7.57 µM (active) |  |

| Compound | Potency | activity change, negative = inhibition |
| --- | --- | --- |
| Cc1cccc(NC2=C(NCCO)C(=O)c3ccccc3C2=O)c1 | 12 µM (active) |  |
| O=C(Oc1ccc(C(=S)N2CCCCC2)cc1)c1ccccc1F |  | -20.3% (inactive) |
| Cc1ccc(S(=O)(=O)Nc2c(C)n(C)n(-c3ccccc3)c2=O)cc1C(=O)OC(C)C(=O)N(C)c1ccccc1 (stereo not given) |  | -10.9% (inactive) |
| CCOC(=O)C(C)N1C(=O)S/C(=C\c2ccc(-c3ccccc3C(=O)O)o2)C1=O (stereo not given) | 15.1 µM (active) |  |
| CC(=O)N1CCCc2cc(S(=O)(=O)N3CCCC(C(=O)N4CCN(c5cc(C)ccc5C)CC4)C3)ccc21 (stereo not given) |  | -19.2% (inactive) |
| Cc1ccc(Nc2nc(N)nc(CSc3nnc(C)s3)n2)cc1 |  | -28.6% (inactive) |
| CC1(C)CC2CC(C)(CN2/C=N/c2sc3c(c2C#N)CC(C)(C)NC3(C)C)C1 (stereo not given) |  | -18.7% (inactive) |
| COc1cc(NC(=O)c2cccs2)c(OC)cc1NC(=O)Cc1ccccc1 | 7.57 µM (active) |  |
| CCC(C)N(C(=O)CSc1nc(-c2cccs2)nc2ccccc12)C1CCS(=O)(=O)C1 (stereo not given) |  | -28.4% (inactive) |
| COc1ccc(N(CC(=O)N2CCCCC2)S(=O)(=O)c2c(C)nn(C)c2C)cc1 |  | 7.56% (inactive) |
| COc1ccc(CCNc2nc(-c3ccccn3)cs2)cc1OC | 7.57 µM (active) |  |
| COc1ccccc1CNC(=O)CCCc1cn(C)c2ccccc12 |  | -19.3% (inactive) |
| COc1cccc(C(=O)C2CCCN(CC3=Cc4cc(OC)ccc4OC3)C2)c1 (stereo not given) | 13.5 µM (active) |  |
| O=c1nc2c(O)cccn2c2c1c(=O)[nH]c1ccccc12 | 3.79 µM (active) |  |
| COc1cccc(C(=O)Nc2cccc(-c3ccc4nncn4n3)c2)c1OC | 13.5 µM (active) |  |
| Cc1ccc(Nc2nc(NCCO)nc3c2cnn3C)cc1Cl | 7.57 µM (active) |  |
| COc1ccc(/C=C(/C#N)C(=O)Nc2ccc(O)cc2)cc1C(=O)O | 6.75 µM (active) |  |
| CCOC(=O)C1=C(N)Oc2c(oc(CO)cc2=O)C1c1ccc(Cl)cc1 (stereo not given) |  | -7.43% (inactive) |
| COc1cc(CNC(=O)Nc2nc(C(N)c3ccccc3)cs2)cc(OC)c1OC (stereo not given) | 13.5 µM (active) |  |
| Cc1ccccc1OCCn1cc(C(=S)N2CCN(C)CC2)c2ccccc21 | 15.1 µM (active) |  |
| N#C/C(=C/c1ccc(OC(=O)c2ccc(Br)s2)cc1)c1nc2ccccc2[nH]1 |  | 4.6% (inactive) |
| Cc1coc2c(C)c3oc(=O)c(CCC(=O)N4CCC(C(=O)NCCCC(=O)O)(c5ccccc5)CC4)c(C)c3cc12 | 15.1 µM (active) |  |
| CCOC(=O)C(C)Sc1nc(-c2ccccn2)ncc1OC (stereo not given) | 2.39 µM (active) |  |
| COc1ccc(CN(CCN(C)C)c2ccccn2)cc1 |  | 5.67% (inactive) |

| Compound | Potency | activity change, negative = inhibition |
| --- | --- | --- |
| COC(=O)c1ccc(C23CC4(C2)[C@H](CN(CC2CCCCC2)[C@@H]4c2ccccc2)C3c2ccc(Cl)nc2)cc1 (stereo not given in full) |  | -11.6% (inactive) |
| Cc1ccc(/C=C/C(=O)Nc2ccc(N(C)C)cc2)o1 | 15.1 µM (active) |  |
| Oc1[nH]c2ccccc2c1N=Nc1nc2ccccc2s1 |  | -4.03% (inactive) |
| CC1=CC(C)(C)Nc2ccc(OC(=O)CN3C(=O)c4ccccc4C3=O)cc21 |  | 9.89% (inactive) |
| O=C(Nc1ccccc1)C(Cl)C(=O)c1ccccc1 (stereo not given) |  | -7.71% (inactive) |
| O=C(CCS(=O)(=O)c1ccc(Br)cc1)N1CCCCCC1 |  | 6.61% (inactive) |
| O=C(Nc1cccc(O)c1)c1cccc(C(=O)Nc2cccc(O)c2)c1 | 8.49 µM (active) |  |
| Cc1cccc(Nc2nnc(SCC(=O)NCC3CCCO3)s2)c1 (stereo not given) | 15.1 µM (active) |  |
| O=C(O)c1ccc(-c2ccc(/C=c3/sc4nc5ccccc5n4c3=O)o2)cc1Cl | 4.26 µM (active) |  |
| O=C1/C(=C/c2ccco2)SC(=S)N1c1cccnc1 | 15.1 µM (active) |  |
| CN1C(=O)NC(c2ccccc2)(C(F)(F)F)S/C1=C(/C#N)c1nnc(N2CCOCC2)n1-c1ccccc1 (stereo not given) |  | -19% (inactive) |
| CCc1ccc(N=C2NC(=O)/C(=C/c3cc(OC)c(O)c(OC)c3)S2)cc1 | 19 µM (active) |  |
| CC1CCCN(c2ccc3nc4ccccc4c(=O)n3n2)C1 (stereo not given) | 7.57 µM (active) |  |
| COc1ccc2nc(NC(=S)NC(=O)c3ccco3)sc2c1 |  | -10.3% (inactive) |
| COc1ccccc1CNC(=O)c1ccc2c(=O)n(CCCN3CCCC3=O)c(=S)[nH]c2c1 |  | -29.5% (inactive) |
| CCN(CC)C(=O)CC(c1ccc(OC)cc1)c1c(OC)cc(OC)c2ccc(=O)oc12 (stereo not given) |  | 3.43% (inactive) |
| Cc1cc(Br)c(NC(=O)c2ccccc2[N+](=O)[O-])cc1C |  | 0.85% (inactive) |
| CC(=O)Nc1ccc(S(=O)(=O)Nc2cccc3cccnc23)cc1 | 4.26 µM (active) |  |
| CN(C)c1ccc(/C=C/C=C2/C=Cc3ccccc32)cc1 | 5.36 µM (active) |  |
| COc1ccc(-c2coc3cc4oc(=O)c(CC(=O)O)c(C)c4cc23)cc1 | 13.5 µM (active) |  |
| CCOC(=O)CNC(=O)C1CCCN(c2ncccn2)C1 (stereo not given) |  | 12.5% (inactive) |
| CN(C)c1ccc(/C=C2\C=Cc3ccccc32)cc1[N+](=O)[O-] | 7.57 µM (active) |  |
| NC(=O)c1ccc(NC(=O)COC(=O)/C=C/c2ccc(Br)o2)cc1 |  | 3.02% (inactive) |
| O=C(c1ccc2c(=O)n3c(nc2c1)CCCCC3)N1CCN(c2cccc(Cl)c2)CC1 | 16.9 µM (active) |  |

| Compound | Potency | activity change, negative = inhibition |
| --- | --- | --- |
| O=C(COC(=O)c1n[nH]c(=O)c2ccccc12)Nc1cccc(S(=O)(=O)N2CCOCC2)c1 |  | -14% (inactive) |
| CCOc1ccc2c(c1)C(c1ccc(C)cc1)=NNC(c1ccc(OC)cc1)=N2 |  | -25.4% (inactive) |
| CCOC(=O)c1cc(-c2ccc(N3CCOCC3)cc2)nn1-c1ccccc1C(=O)O |  | 1.17% (inactive) |
| Cn1c(=O)n(Cc2ccccc2)c(=O)c2c1nc(NCC1CCCO1)n2Cc1ccccc1 (stereo not given) |  | -19% (inactive) |
| O=C(O)C1=C[C@@H](c2csc3ccccc23)C[C@@H](OCc2ccc(CO)cc2)O1 |  | 1.42% (inactive) |
| CN1C=C/C(=C\c2cc[n+](C)c3ccccc23)c2ccccc21 | 15.1 µM (active) |  |
| CN(C)c1ccc(-c2ccnc3c2CC(C)(C(=O)Nc2ccc(Cl)c(C(F)(F)F)c2)O3)cc1 (stereo not given) |  | -29.7% (inactive) |
| Nn1c(SCC(=O)Nc2ccc3c(c2)OCCO3)nnc1-c1ccccn1 | 15.1 µM (active) |  |
| Cc1nc(-n2[nH]c3c(c2=O)CCCC3)[nH]c(=O)c1Cc1ccccc1 | 13.5 µM (active) |  |
| Cc1ccc(NC(=O)c2ccc3[nH]c(=O)c(=O)[nH]c3c2)nc1 | 6.75 µM (active) |  |
| Cc1oc2cc([N+](=O)[O-])c(O)c([N+](=O)[O-])c2c1C(=O)c1ccc(Cl)cc1 | 16.9 µM (active) |  |
| O=C(COC(=O)c1cc(=O)[nH]c2ccccc12)Nc1cccc(S(=O)(=O)N2CCOCC2)c1 |  | -20.2% (inactive) |
| CN(C)S(=O)(=O)c1cccc(NC(=O)COc2ccccc2C(=O)Nc2ccccc2)c1 | 10.7 µM (active) |  |
| CCOc1ccc(S(=O)(=O)N2CCN(C)CC2)cc1NC(=O)c1ccccc1F | 7.57 µM (active) |  |
| COc1ccccc1OCC(=O)Nc1ccc(C(=O)Nc2ccccc2C(=O)O)cc1 | 16.9 µM (active) |  |
| CCc1c(C)nc(Nc2nc(C)c3ccc(OC)cc3n2)[nH]c1=O | 3.38 µM (active) |  |
| CC1(C)Nc2cccc3c(N=Nc4ccc(N=Nc5ccccc5)c5ccccc45)ccc(c23)N1 | 3.38 µM (active) |  |
| O=C(CSc1nc2ccccc2n1CCc1ccccc1)c1ccc(O)c(O)c1 |  | -27.5% (inactive) |
| C=CCn1cccc(C(=O)Nc2ccc(N(C)C)cc2)c1=O |  | -23.2% (inactive) |
| Nc1ccc(N2CCCCC2)c2nonc12 | 6.75 µM (active) |  |
| O=S(=O)(c1ccccc1)[C@@]1(c2ccccc2)C[C@@H]2ON=C(c3cccc(-c4ccccc4)c3)[C@@H]2C1 |  | -6.8% (inactive) |
| CC(C)Nc1nnc(SCC(=O)Nc2ccc3c(c2)C(=O)c2ccccc2C3=O)s1 | 5.36 µM (active) |  |
| O=c1[nH]c(SCCOc2ccccc2F)nc2ccccc12 |  | -27.8% (inactive) |

Reference: PubChem BioAssay AID720541 (National Center for Advancing Translational Sciences (NCATS), 2013)
